Pf growth 48h – inhibits P. falciparum growth in the first generation, 48 h. 5.9% of 310,000 active. Potency, µM (series often up to 28.7 µM), most hits filed as inhibitors. P. falciparum luciferase growth in erythrocytes, 48 h
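A one-generation exposure of luciferase-tagged malaria parasites in RPMI 1640/Albumax erythrocyte culture, 37 C and 5% CO2. Inhibition is inferred from decreased luminescence after adding detection reagent.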
NS1 inh – influenza NS1 inhibition | Potency, µM (highest dose often 46.1 µM) | 0.4% of 270,000 active | AID 2326; calls by dose curve; also: actives are rising curves; nearly all actives have a fitted effect of over 50% in size
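Growth recovery, yeast-based: influenza A NS1 expressed in S. cerevisiae causes slow growth, and suppressors are detected by OD600. The parent strain without NS1 is used as positive control.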
AMA1-RON2 inh – disrupts binding of P. falciparum AMA1 to RON2; AlphaScreen AMA1-biotinylated RON2 peptide binding; Potency, µM (titrated, usually from 58.2 µM), hits mostly inhibitors; 0.2% of 360,000 active; also: nearly all actives have a fitted effect of over 45% in size
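AMA1 (3D7) with his tag at 25 nM final met compounds first, then biotinylated RON2 peptide at 25 nM; detection used donor plus acceptor beads, 10 µg/mL apiece, read by AlphaScreen after 30 min at room temperature.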
Pf growth 96h – P. falciparum growth inhibition at 96 hour, primary screen for plastid delayed-death inhibitors | P. falciparum luciferase reporter growth, 96 h | Potency, µM (doses to about 28.7 µM), usual class: inhibitors | 6.9% of 320,000 active
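Luminescence readout: decreased luciferase signal marks inhibited growth of reporter-expressing P. falciparum in infected red cells (2% hematocrit, 0.05% parasitemia final), exposed to compound two generations (96 h, 37 C, 5% CO2).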
Sm TGR inh – S. mansoni TGR enzyme inhibition; 3% of 360,000 active; Q962Y6; purified TGR, DTNB reduction, TNB absorbance 405 nm; Potency, µM (series often up to 114 µM), hits mostly inhibitors; AID 485364; also: nearly all actives have a fitted effect of over 60% in size
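Kinetic colorimetric format: TGR-catalysed, NADPH-driven DTNB reduction monitored via TNB absorbance. Enzyme dispensed at 20 nM; compound exposure 15 min at room temperature before reaction start.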
A number is an active result; 0 = inactive; ? = inconclusive; - = not tested or not shown; [ ] = remark or other dose. An excerpt weighted towards active compounds, which were near 11% of everything screened. Unless noted, calls follow the shape of the dose curve; as a rule, active = well fitted curve in the direction sought with a large enough effect; inconclusive = small, poorly fitted or top-dose-only effect, or another doubt; inactive = no such curve, though single readings can be large; an effect the other way counts as inactive or inconclusive.

SMILES | Pf growth 48h | NS1 inh | AMA1-RON2 inh | Pf growth 96h | Sm TGR inh
Cc1c2cnn(CC(=O)N3CCN(c4ccc(F)cc4)CC3)c(=O)c2c(C)n1Cc1ccccc1F | - | - | - | - | 0
Cc1ccc(NC(=O)C2CCCCC2)cc1C | ? | - | 0 | 0 | 0
COC(=O)[C@@]12CCCN1[C@H](c1ccc(SC3CCCCC3)cc1)[C@H]1C(=O)N(C)C(=O)[C@H]12 | 10.4µM | - | 0 | ? | 0
CC(OC(=O)c1ccccc1C(=O)O)c1ccccc1 (stereo unspecified) | - | - | 0 | - | -
CCN(CC(=O)Nc1ccc(OC)c(OC)c1)CC(=O)Nc1ccccc1C(F)(F)F | 0 | 0 | 0 | 0 | ?
Cc1c(Cl)ccc2sc(N3CCN(C(=O)c4ccco4)CC3)nc12 | - | - | - | - | 0
CC(C)CC(NC(=O)C1CCC(=O)N1C(=O)OCc1ccccc1)C(=O)NC(Cc1ccccc1)C(N)=O (stereo unspecified) | 10µM | 0 | 0 | 0 | 0
COc1cc(OC)c(OC)cc1/C=C1\CC(C)C/C(=C\c2cc(OC)c(OC)cc2OC)C1=O (stereo unspecified) | 4.65µM | 0 | 31.6µM | ? | 0
CCOC(=O)Nc1ccc2c(c1)N(C(=O)CN1CCN(C)CC1)c1ccccc1CC2 | ? | 0 | 0 | ? | 0
Cc1cc(N2CCN(C)CC2)nc2ccc(NC(=S)N3CCCCC3)cc12 | 3.3µM | 0 | 0 | 9.3µM | 0
CN1CCCN(Cc2nc(-c3ccc(Cl)cc3)no2)CC1 | 0 | 0 | 0 | ? | 18µM
COc1cccc(-n2c(SCC(=O)N3CCOCC3)nnc2-c2c[nH]c3ccccc23)c1 | - | 0 | 0 | 10µM | 0
CCOC(=O)CNc1nc(Cl)nc(NC(C)(C)C)n1 | 0 | - | 0 | 13µM | 0
O=C(NCc1nnnn1-c1ccc(F)c(F)c1)c1ccc2c(c1)OCO2 | 0 | - | 0 | 0 | 0
CCCNC(=S)NC1CC2CCCC(C1)N2Cc1ccc(F)cc1 (stereo unspecified) | ? | 0 | 0 | ? | 0
CN(C)CCNC(=S)Nc1ccccc1C(C)(C)C | 0 | 0 | 0 | 0[5.75 µM] | 0
Cn1c(=O)c2c(nc(N3CCC(C(N)=O)CC3)n2CCSc2nc3ccccc3s2)n(C)c1=O | 2.9µM | 0 | 0 | 0 | 0
COC(=O)C1(Cc2cc(-c3ccccc3)no2)CCN(C(=O)OC(C)(C)C)CC1 | 0 | 0 | 0 | 0 | 0
Cc1nn(Cc2c(Cl)cccc2Cl)c(C)c1NC(=O)c1cnn2c(C(F)F)cc(-c3ccccc3)nc12 | ? | 0 | 0 | 2.6µM | 0
CC(C)(COP(=O)(O)OP(=O)(O)OC[C@H]1O[C@@H](n2cnc3c(N)ncnc32)[C@H](O)[C@@H]1OP(=O)(O)O)C(O)C(=O)NCCC(=O)NCCS (stereo partly specified) | 0 | - | - | 0 | -
CC1CCCCC1NC(=O)CSc1ccc([N+](=O)[O-])cc1 (stereo unspecified) | 0 | 0 | 0 | 0 | 0
O=C(C1CCN(Cc2ccccc2)CC1)N1CCCC1 | 0 | 0 | 0 | - | 0
Cc1ccc2onc(CNC(=O)N(C)Cc3ccccc3)c2c1 | - | - | - | - | 0
O=C(CN1C(=O)/C(=C\c2cccc(F)c2)Oc2ccccc21)N1CCN(c2ccccn2)CC1 | 0 | 0 | 0 | ? | 0
CC(=O)C1=C(O)C(=O)N(C)C1c1ccccc1[N+](=O)[O-] (stereo unspecified) | 0 | 0 | 0 | 0 | 0
SMILES | Pf growth 48h | NS1 inh | AMA1-RON2 inh | Pf growth 96h | Sm TGR inh
COC(=O)c1cccc(C23CC4(C2)[C@H](CN(CC2CCCCC2)[C@@H]4c2ccccc2)C3c2ccccc2)c1 (stereo partly specified) | 10.4µM | 0 | 0 | 4.15µM | ?
CN(C)S(=O)(=O)c1cccc(NC(=S)Nc2cccc3cnccc23)c1 | 6.6µM | 0 | 0 | 3.7µM | 10µM
COc1ccc(CC2(CO)CCN(S(=O)(=O)N(C)C)CC2)cc1 | 0 | 0 | 0 | 5.86µM | 0
Cc1ccc2nc(COc3ccccc3NC(=O)c3ccccc3F)cc(=O)n2c1 | - | - | - | - | 0
COc1ccc(C2c3c(c(C)c(C)oc3=O)Oc3c(C)c(C)oc(=O)c32)cc1 | 0 | - | 0 | 0 | 0
CN1CCN(C(=O)/C=C/c2cn(-c3ccccc3)nc2-c2ccc3c(c2)OCCO3)CC1 | 12µM | 0 | 0 | ? | 0
CCN1CCc2c(sc(NC(=O)COc3ccccc3)c2C(=O)OC)C1 | 15µM | 0 | 0 | 0 | 0
COc1ccc2c(COC(=O)c3cccc(S(=O)(=O)NCC(C)C)c3)cc(=O)oc2c1 | 9.28µM | 0 | 0 | ? | 89.1µM
CC(=O)c1ccc(-c2nnc(CCC(=O)N3CCCC(C(=O)CC(C)C)C3)o2)s1 (stereo unspecified) | 0 | 0 | 0 | 0 | ?
O=C(Nc1ccc2c(c1)OCO2)C1CCCCN1S(=O)(=O)c1ccc(F)cc1 (stereo unspecified) | 0 | 0 | 0 | 9.28µM | 0
Cc1cccc(-c2nc3c4ccccc4nc(NCCc4ccccc4)n3n2)c1 | - | - | - | - | 0
O=C(NCc1nnc(SCc2ccc(F)cc2)n1-c1ccccc1)C12CC3CC(CC(C3)C1)C2 | 9.3µM | 0 | 0[2.32 µM] | ? | 0
CCOC(=O)c1ccc(CN(Cc2ccc(C)cc2)S(=O)(=O)c2ccc(F)c(C(=O)Nc3ccc(C)c(F)c3)c2)cc1 | - | - | - | - | 0
CCN(C(=O)CSc1nc2ccccc2n1Cc1ccc(F)cc1Cl)c1ccccc1 | - | - | - | - | 0
Cc1ccc(C(=O)O)cc1NC(=S)NC(=O)c1ccc([N+](=O)[O-])c(C)c1 | 0[5.75 µM] | - | 0 | ? | 20µM
COc1ccccc1CNC(=O)c1cc(-c2ccccc2C)nn1CC1CC(c2cccnc2)=NO1 (stereo unspecified) | ? | - | 0 | 4.65µM | 0
O=C(/C=C\Nc1ccc(S(=O)(=O)Nc2ncccn2)cc1)c1ccccc1 | 0 | 0 | 0 | 0 | 0
CCc1ccc(-n2cc(-c3ccc(F)cc3)[n+]3c2SCCC3)cc1 | 1.5µM | 0 | 0 | ? | 0
O=C(Nc1ccc(F)cc1)N1CCOCC1 | 0 | 0 | 0 | ? | 0
COc1cc2c(cc1OC)CN(C(=O)c1cc(C3CC3)nn1-c1ccccc1)CC2 | ? | - | 0 | 5.9µM | 0
N#Cc1ccc(NC(=O)Nc2ccc(Oc3ccc(NC(=O)Nc4ccc(C#N)cc4)cc3)cc2)cc1 | 1.7µM | 0 | 0 | ? | 0
COc1ccc(CCC(=O)OCC(=O)Nc2ccccc2)cc1 | 0 | 0 | 0 | 0 | 0
CCOC(=O)c1c(NC(=O)Cc2ccccc2)sc2c1CCN(CC)C2 | ? | 0 | 0 | ? | 0
COc1cc2c3c(c1OC)C1(C=CC(=O)C=C1)CC3N(C(=O)CCC(=O)O)CC2 (stereo unspecified) | 2.08µM | 0 | 0 | 0 | 0
CC(OC(=O)C1=COCCO1)C(=O)NC1CCCCC1C (stereo unspecified) | 0 | - | 0 | 0 | 0
SMILES | Pf growth 48h | NS1 inh | AMA1-RON2 inh | Pf growth 96h | Sm TGR inh
CSCCC(NC(=O)c1ccccc1)C(=O)N1CC=C(c2ccccc2)CC1 (stereo unspecified) | 9.3µM | 0 | 0 | ? | 0
O=C(Nc1ccc(OCC(=O)N2CCOCC2)cc1)c1cccc(Cl)c1 | 0 | 0 | 0 | 0 | 0
C[C@@H]1C[C@@H]([C@H](O)CC2CC(=O)NC(=O)C2)C(=O)[C@@H](C)C1 | 0.1µM | - | 0 | 0.1µM | 0
C=CCOc1c(Cl)cc(C2NC(=O)NC(C)=C2C(=O)OC)cc1Cl (stereo unspecified) | 9.3µM | 0 | 0 | - | 0
N#Cc1ccc(Oc2ccc(-c3nc4ccccc4nc3-c3ccccc3)cc2)cc1C#N | 0 | 0 | 0 | 3.7µM | 0
CCOC(=O)C1=C(CN2CCN(C(=O)c3ccco3)CC2)NC(=O)NC1c1ccc(OC(C)C)cc1 (stereo unspecified) | 11.7µM | 0 | 0 | ? | 0
Cc1cccc(OCC(=O)N2CCN(c3nnc(-c4ccccc4)c4ccccc34)CC2)c1 | ? | 0 | 0 | ? | 0

Bioassay records: PubChem BioAssay, National Center for Advancing Translational Sciences (NCATS)
